Data on 95 compounds can be found in PubChem BioAssay AID2314 (National Center for Advancing Translational Sciences (NCATS), 2010).

Each structure is given as a SMILES string. Out of some 300,000 compounds screened, about 37,000 (12%) were called active. For the sample, actives were picked, then their nearest neighbours and some compounds at random. Unmarked numbers belong to inactive results. Rule as the data show it: active = max response mostly above about 13% (no sharp cut-off); inactive = mostly below about 14%.

The test in a line: Cycloheximide Counterscreen for Small Molecule Inhibitors of Shiga Toxin. Also: read at 38.3 µM for the half of the compounds with a filed dose; 0% is about no effect. To be noted: cell reporter, cycloheximide protein synthesis inhibition counterscreen; stronger effect = higher value.
As to `CCc1cccc(CC)c1NC(=O)COc1ccccc1C(=O)c1cc(C#N)c(=O)n(C2CCCCC2)c1`, the max response is 5.88%.
For the compound `Cc1nc2ccc(NC(=O)C(F)(F)F)cc2o1`, the max response was 1.37%.
The result for `COc1ccc(Cl)cc1NC(=O)NCC1CCN(Cc2ccccc2F)CC1` reads -0.34%.
Take `CCNS(=O)(=O)c1ccc(CCC(=O)N2CCN(c3ccc(OC)cc3)CC2)cc1`: the max response is 2.4%.
Then `C[C@H](NC(=O)OC(C)(C)C)c1nnc(SCC(N)=O)o1`, with 1.54%; and `CN(C)c1ccc(NC(=O)CN2C3CCCC2CC(NC(=O)c2ccccc2)C3)cc1` (stereo not given), with -6.36%; and `Cc1cc(=O)oc2c1ccc1ccccc12`, with 0.801%.
Consider `Cc1cc(C(F)F)n2nc(C(=O)Nc3ccc(S(=O)(=O)NC45CC6CC(CC(C6)C4)C5)cc3)nc2n1`, for which the max response is -6.02%.
The result for `CCCCn1c(=S)[nH]c2cc(S(=O)(=O)N3CCCCC3)ccc21` reads -3.25%; that for `CC(C)N1CCC(N2CCN(Cc3cccnc3)CC2CCO)CC1` (stereo not given), -0.86%; that for `O=C1CCCN2N=C(SCC(=O)Nc3ccc(Br)cc3)SC2=N1`, 7.4%.
The result for `CC1(C)C(C=C(Cl)Cl)C1C(=O)N(Cc1ccc(Cl)cc1)C1CCS(=O)(=O)C1` (stereo not given) reads 3.61%; that for `O=C1C(=O)N(CC2COc3ccccc3O2)c2ccccc21` (stereo not given), -1.34%; that for `O=C(NNS(=O)(=O)c1ccc(F)cc1)C1CCCCC1`, -1.22%.
The result for `O=C(CN(C(=O)c1nsc(Cl)c1Cl)c1cccc(F)c1)NC1CCCC1` reads -1.97%; that for `O=C(COc1ccc(Cl)cc1)NCc1nnc(SCC(=O)NCC2CCCO2)o1` (stereo not given), 1.5%; that for `O=C(CSc1nc2ccccc2[nH]1)c1cccs1`, 47.2% (active).
Consider `N#Cc1c(-c2ccccc2)nc(SCc2cccc(C(F)(F)F)c2)[nH]c1=O`, for which the max response is 4.14%.
As for `CC(C)(C)NC(=O)NC(=O)COC(=O)CCC1CCCCC1`, the max response is -2.12%.
The result for `CN(C)C(CNC(=O)c1cccc(C#N)c1)c1ccco1` (stereo not given) reads 8.17%; that for `O=C1c2ccccc2C(=O)N1CCC(c1ccccc1)c1ccco1` (stereo not given), 24.4% (active).
The result for `CC1Cc2cc(/C(O)=C3\C(=O)C(=O)N(Cc4cccnc4)C3c3ccccc3F)ccc2O1` (stereo not given) reads -1.92%; that for `O=C(CN1CCC(NC(=O)C2CC2)CC1)Nc1ccccc1[N+](=O)[O-]`, 7%.
Then `CCOC(=O)c1ccccc1CN1C(=O)c2ccccc2S1(=O)=O`, with 0.941%; and `Cc1ccc(NC(=O)CC2C(=O)N(Cc3ccccc3)C(=S)N2NC(=O)c2cccc(F)c2)c(C)c1` (stereo not given), with -8.81%.
Consider `Cc1ccccc1Nc1scc(-c2ccc(Br)cc2)[n+]1-c1ccccc1C`, for which the max response was 12.1%.
The result for `COc1ccc(-c2nnc(SC(=O)N3c4ccccc4Sc4ccccc43)o2)cc1` reads 9.5%; that for `Cc1cccc(NS(=O)(=O)c2ccc(C(=O)NCC(C)(C)N3CCOCC3)cc2)c1C`, -1.4%.
`C=CCOc1ccccc1/C=N/NC(=O)Cc1ccccc1`: the max response was 9.84%.
Then `COc1ccc(-c2nc(CS(=O)(=O)CC(=O)NCc3cccc(Br)c3)c(C)o2)cc1`, with 6.41%; and `O=C(Cc1c(F)cccc1Cl)Nc1ccc(-n2cnnn2)cc1`, with 8.09%.
The result for `Cc1cc(C)cc(N(CC(=O)NC2CCCC2)C(=O)CCC(=O)Nc2cc(C)on2)c1` reads -3.66%; that for `Cc1ccc(-n2c(-c3ccc(Cl)cc3)n[nH]c2=S)cc1`, -1.99%; that for `Cc1cc(C)cc(NC(=O)NC2CCCCCCC2)c1`, 17.4% (active).
The result for `O=CN1CCN(C2CC(=O)N(c3ccc4c(c3)OCO4)C2=O)CC1` (stereo not given) reads 11.4%; that for `O=C(N/N=C/c1ccc([N+](=O)[O-])cc1)c1c[nH]c2ccccc12`, 26.3% (active).
`CSc1nc(-c2ccco2)nn1C(=O)CCc1ccccc1`: the max response was -3.44%.
`C=CCNC(=O)c1cc2nc(C3CC3)cc(C(F)F)n2n1`: the max response was 11.1%.
In the case of `Cc1ccc(-c2nnc(CN3CCN(C)CC3)o2)cc1`, the max response was 11.1%.
Then `CCCNC(=O)CCn1nc(-c2ccccc2)c2ccccc2c1=O`, with -3.01%; and `Cc1cccc(CS(=O)(=O)c2ncc(Cl)c(C(=O)Nc3ccc(F)cc3)n2)c1`, with 30.3% (active); and `CCOc1ccc(CN2CCN(Cc3c[nH]c4ccccc34)CC2)cc1`, with -0.16%.
As for `COC(=O)c1cc(OC)c(OC)cc1NC(=O)CSc1ccc(C)cc1`, the max response was -2.51%.
`COc1cccc(NC(=O)C(C)Oc2ccccc2)c1` (stereo not given): the max response is 4.2%.
Turning to `Nc1ccccc1SC(C[N+](=O)[O-])c1ccccc1` (stereo not given), the max response was 58.7% (active).
As for `Cc1cc(S(=O)(=O)NCC(C)C)ccc1OCC(=O)NC1CC1`, the max response was 1.55%.
Then `N#Cc1c(Cl)nc(-c2cccnc2)nc1-c1ccccc1`, with -2.59%.
The result for `O=C(NCCCN1CCOCC1)c1ccccc1NS(=O)(=O)c1ccc(F)cc1` reads 16.7% (active); that for `Cc1cc(Nc2ccccc2)nc(N)n1`, 7.42%.
Then `COC(c1ccccc1)c1nnc(CCC(=O)N2CCN(CCOc3ccccc3)CC2)o1` (stereo not given), with -3.13%.
Regarding `COC(=O)c1cn(C(=O)c2ccc(Cl)cc2)c2ccccc12`, the max response was 10.5%.
Then `O=C(Nc1ccccc1F)c1ccc2c(c1)OCO2`, with 41.4% (active).
The result for `O=C(CNC(=O)c1ccccc1)NCC(=O)OCc1ccc(Cl)cc1` reads -2.96%.
With `CCOc1ccc2nc(Cl)c(C3CC(c4ccccc4)=NN3C(=O)c3cccs3)cc2c1` (stereo not given), the max response is -1.42%.
The result for `Cc1cccc(C(=O)OCC(=O)Nc2sc3c(c2C#N)CCC3)c1` reads -3.19%.
The result for `CCOC(=O)C1CN(S(=O)(=O)c2ccc(F)cc2)C1` reads 1.16%; that for `Cc1cccc(OCC(=O)NCCCNC(=O)c2ccccn2)c1`, -3.32%; that for `CC1CCN(S(=O)(=O)c2ccc(NC(=O)C3CC(=O)N(c4ccccc4)C3)cc2)CC1` (stereo not given), -2.49%.
The result for `O=C(CNC(=O)OCc1ccccc1)Oc1cc2oc(=O)cc(-c3ccccc3)c2cc1Cl` reads 7.2%.
As to `CC(=O)Nc1ccc(C(=O)N(C2=NC(C)CS2)c2ccc(Cl)cc2)cc1` (stereo not given), the max response is 28.7% (active).
With `O=C(Nc1nsc(-c2ccccc2)n1)c1ccncc1`, the max response is 15.5% (active).
The result for `Cc1cc2occ(CC(=O)NNC(=O)c3ccccc3F)c2cc1C` reads -1.94%; that for `Cn1c(N)c(C(=O)COC(=O)c2cnc(Cl)c(Cl)c2)c(=O)n(C)c1=O`, -2.82%; that for `N#Cc1c(NC(=O)CCCl)sc2c1CCCCC2`, 21.9% (active).
Then `CCn1nc(C)c(NC(=O)/C=C/c2ccc(OC)c(COc3ccc(Br)cc3)c2)c1C`, with 2.79%.
Then `CC(=O)Nc1ccc(S(=O)(=O)Oc2ccc(Br)cc2C(=S)N2CCOCC2)cc1`, with -3.27%; and `O=[N+]([O-])c1ccc(N2CCN(c3ccc(F)cc3)CC2)cn1`, with -1.96%; and `O=C(c1ccc(C(F)(F)F)cc1)C1CCCN(C(=O)c2csnn2)C1` (stereo not given), with 1.58%.
As to `CC(NC(=O)CCC(=O)N1CCN(S(=O)(=O)c2ccc(Cl)cc2)CC1)c1ccccc1` (stereo not given), the max response was 4.89%.
Then `CCc1ccc2c(c1)C1(NN=C(c3ccccc3)S1)C(=O)N2` (stereo not given), with 69.8% (active); and `Cc1ccccc1NC(=O)CCOc1ccccc1`, with 32.8% (active); and `Cc1cccn2cc(-c3cccc(S(=O)(=O)N4CCCCC4)c3)nc12`, with 15.4% (active).
As for `Cc1nc(Nc2ccccc2F)c2nnn(Cc3ccccc3Cl)c2n1`, the max response is -1.8%.
The result for `O=C(OCc1ccc([N+](=O)[O-])cc1)c1ccccn1` reads -3.03%.
Then `CC(Oc1ccccc1[N+](=O)[O-])C(=O)N/N=C/c1ccoc1` (stereo not given), with -2.14%.
Then `Cc1ccc(F)c(NC(=O)CCOc2ccccc2C)c1`, with 6.62%.
For the compound `CC1CCCCC1NC(=O)C1CCCN1S(=O)(=O)c1cccc2nsnc12` (stereo not given), the max response was 3.55%.
The result for `O=C(c1ccc2ccccc2n1)N1CCN(c2ccccc2Cl)CC1` reads 25.6% (active).
The result for `CCCC(C)c1nnc(NC(=O)C2CC(=O)N(c3ccc(OCC)cc3)C2)s1` (stereo not given) reads -2.49%; that for `Cc1c(C(=O)Nc2cccc(-c3nnc4n3CCCCC4)c2)oc2ccccc12`, 13%; that for `CC(C)c1c(C(=O)N/N=C/c2ccc(-c3ccccc3)cc2)nnn1-c1nonc1N`, -10.6%.
Then `COc1cc(NC(=S)NNC(=O)CC(C)C)c(OC)cc1Cl`, with -6.7%; and `Cc1cccc(CSc2nnc(Cn3c(=O)sc4ccccc43)n2C)c1`, with -3.59%.
Turning to `COc1ccc(C)cc1NC(=O)CSc1ccc(Cl)cc1`, the max response was 2.38%.
The result for `CC(C)(C)C(=O)Nc1ccc(-c2cn3cccnc3n2)cc1` reads 28.5% (active).
For the compound `CNC(=S)N/N=C/c1ccc(N2CCOCC2)s1`, the max response was 13.7%.
Then `COC(=O)c1cc(S(=O)(=O)Nc2ccc(C)c(F)c2)c[nH]1`, with 1.38%; and `NC(=O)CSc1nnc(NC(=O)c2ccc(Br)o2)s1`, with 27.9%.
On to `Cc1nn(C(C)C(=O)NCCC2=CCCCC2)c(=O)c2nn(-c3ccccc3)c(C)c12` (stereo not given), for which the max response was 12.2%.
As to `O=C(N/N=C/c1ccc([N+](=O)[O-])o1)c1cn(-c2ccccc2)nc1-c1ccc(F)cc1`, the max response was 10.8%.
The result for `CC1CCC(N2CC(=O)N(Cc3ccc4c(c3)OCO4)C(c3ccc(F)cc3)C2=O)CC1` (stereo not given) reads -2.2%; that for `C/C(=N/Nc1nc(-c2ccccc2)c(CC(=O)O)s1)c1ccccc1`, 35% (active); that for `CCOC(=O)c1ccc(-c2ccc(C(=O)Nc3cccnc3)o2)cc1`, 32.1% (active).
Then `O=C(Nc1cccnc1Cl)c1cc(-c2cccc(Cl)c2)on1`, with -5.45%; and `Cc1nn(CC(=O)NCCc2ccccc2)c(=O)c2cc3occc3n12`, with -3.95%.
